Structures can show the parent of a compound that is named as a salt.
test system: Saccharomyces cerevisiae BY4741 SeMeCo community; test: z-score of subpopulation abundance vs DMSO median, subpopulation auxotrophic for HLUM; higher = larger share of this subpopulation than in DMSO controls; conditions: 10 µM; 24 h; SM minimal medium; subpopulation (auxotrophy): HLUM
Method: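 Fluorescent four-plasmid SeMeCo (self-establishing metabolically cooperating S. cerevisiae BY4741 community; plasmids pH-mRuby2, pL-mWasabi, pU-eCFP, pM-TagRFP657) was grown 24 h in minimal SM medium with each Selleck FDA-approved drug at 10 µM in 384-well plates. Cells were fixed and imaged by high-content confocal microscopy. For each auxotrophic subpopulation (and the prototroph), a z-score gives the deviation from the DMSO vehicle-control population median.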

Row | SMILES | z-score of subpopulation abundance
1 | Oc1c(I)cc(I)c2cccnc12 [Diiodohydroxyquinoline] | 1.67
2 | Cc1c(Cl)cccc1Nc1ccccc1C(=O)O [Tolfenamic Acid] | -1.09
3 | CC(=O)OCC(CCn1cnc2cnc(N)nc21)COC(C)=O [Famciclovir] | 1.06
4 | Clc1ccc(CCC(Cn2ccnc2)Sc2c(Cl)cccc2Cl)cc1 (stereo not given) [Butoconazole nitrate] | 20.4
5 | CC(=O)NO [Acetohydroxamic acid] | 0.86
6 | O=C(O)CCNC(=O)c1ccccc1 [Betamipron] | -0.5
7 | CN(C)CCC=C1c2ccccc2CCc2ccccc21 [Amitriptyline HCl] | -0.81
8 | CC1=Nc2ccc(Cl)cc2S(=O)(=O)N1 [Diazoxide] | -1.32
9 | CC(=O)OCC1=C(C(=O)O)N2C(=O)[C@@H](NC(=O)CSc3ccncc3)[C@H]2SC1 [Cephapirin Benzathine] | -0.55
10 | CC(=O)OCC1=C(C(=O)O)N2C(=O)[C@@H](NC(=O)Cc3cccs3)[C@H]2SC1 [Cephalothin] | -0.41
11 | O=c1cc(-c2ccc(O)c(O)c2)oc2cc(O)cc(O)c12 [Luteolin] | -0.27
12 | CC1=C(C(=O)OCCN(Cc2ccccc2)c2ccccc2)C(c2cccc([N+](=O)[O-])c2)C(P2(=O)OCC(C)(C)CO2)=C(C)N1 (stereo not given) [Efonidipine] | 1.4
13 | C[C@]12CC[C@@H]3c4ccc(O)cc4CC[C@H]3[C@@H]1CC[C@@H]2OC(=O)CCC1CCCC1 [Estradiol Cypionate] | 0.52
14 | CC(C)Cc1ccc(C(C)C(=O)O)cc1 (stereo not given) [Ibuprofen Lysine] | -1.27
15 | CCC(=O)Oc1ccc2c(c1)CCC1C2CCC2(C)C(OC(=O)CC)CCC12 (stereo not drawn) [Estradiol dipropionate(17-Beta-Estradiol-3,17-Dipropionate)] | -1.07
16 | O=C1NC(=O)C(c2ccccc2)(c2ccccc2)N1 [Phenytoin] | -0.04
17 | CC1(C)S[C@@H]2[C@H](NC(=O)[C@H](N)c3ccccc3)C(=O)N2[C@H]1C(=O)OCOC(=O)[C@@H]1N2C(=O)C[C@H]2S(=O)(=O)C1(C)C [Sultamicillin Tosylate] | -0.64
18 | Cc1ccc(Cl)c(Nc2ccccc2C(=O)O)c1Cl [Meclofenamate Sodium] | -0.31
19 | CC(C)(C)CC(C)(C)c1ccc(OCCOCC[N+](C)(C)Cc2ccccc2)cc1 [Benzethonium Chloride] | 0.07
20 | CCCc1nn(C)c2c(=O)[nH]c(-c3cc(S(=O)(=O)N4CCN(C)CC4)ccc3OCC)nc12 [Sildenafil] | 0.26

Row | SMILES | z-score of subpopulation abundance
21 | Cc1c(OCC(F)(F)F)ccnc1C[S+]([O-])c1nc2ccccc2[nH]1 (stereo not given) [Lansoprazole] | 1.37
22 | O=C(NCCO[N+](=O)[O-])c1cccnc1 [Nicorandil] | -0.37
23 | CO[C@H]1C[C@@H]2CC[C@@H](C)[C@@](O)(O2)C(=O)C(=O)N2CCCC[C@H]2C(=O)O[C@H]([C@H](C)C[C@@H]2CC[C@@H](O)[C@H](OC)C2)CC(=O)[C@H](C)/C=C(\C)[C@@H](O)[C@@H](OC)C(=O)[C@H](C)C[C@H](C)/C=C/C=C/C=C/1C [Rapamycin (Sirolimus)] | 20.9
24 | O=C1CC2(CCCC2)CC(=O)N1CCCCN1CCN(c2ncccn2)CC1 [Buspirone HCl] | 0.74
25 | CC1(C)S[C@@H]2[C@H](NC(=O)Cc3ccccc3)C(=O)N2[C@H]1C(=O)O.CCN(CC)CCOC(=O)c1ccc(N)cc1 [Penicillin G Procaine] | 1.65
26 | C#C[C@]1(O)CC[C@H]2[C@@H]3CCC4=CC(=O)CC[C@@H]4[C@H]3CC[C@@]21CC [Levonorgestrel] | -0.86
27 | OCCOCCN1CCN(C2=Nc3ccccc3Sc3ccccc32)CC1 [Quetiapine Fumarate] | 0.41
28 | Cc1c[nH]c(=O)[nH]c1=O [Thymine] | 0.51
29 | CCCCC(F)(F)[C@@]1(O)CC[C@H]2[C@@H](CC(=O)[C@@H]2CCCCCCC(=O)O)O1 [Lubiprostone] | -0.37
30 | CCn1cc(C(=O)O)c(=O)c2cc(F)c(N3CCNCC3)nc21 [Enoxacin Sesquihydrate] | -0.27
31 | CC[C@H](Nc1ncnc2[nH]cnc12)c1nc2cccc(F)c2c(=O)n1-c1ccccc1 [Idelalisib (CAL-101, GS-1101)] | -0.62
32 | O=C(Cn1cnnn1)N[C@@H]1C(=O)N2C(C(=O)O)=C(CSc3nncs3)CS[C@H]12 [Ceftezole] | 0.55
33 | CCCCCOc1ccccc1/C(=C\SC)n1ccnc1 [Neticonazole Hydrochloride] | 13
34 | N[C@@H]1CCCCN(c2c(F)cc3c(=O)c(C(=O)O)cn(C4CC4)c3c2Cl)C1 [Besifloxacin HCl] | 0.22
35 | CO[C@@]1(NC(=O)C(C(=O)O)c2ccc(O)cc2)C(=O)N2C(C(=O)O)=C(CSc3nnnn3C)CO[C@@H]21 (stereo not given in full) [Latamoxef sodium] | 0.61
36 | CC#C[C@]1(O)CC[C@H]2[C@@H]3CCC4=CC(=O)CCC4=C3[C@@H](c3ccc(N(C)C)cc3)C[C@@]21C [Mifepristone] | -0.67
37 | C[C@@H](c1ncncc1F)[C@](O)(Cn1cncn1)c1ccc(F)cc1F [Voriconazole] | 16.5
38 | CC[C@H]1OC(=O)[C@H](C)[C@@H](O[C@H]2C[C@@](C)(OC)[C@@H](O)[C@H](C)O2)[C@H](C)[C@@H](O[C@@H]2O[C@H](C)C[C@H](N(C)C)[C@H]2O)[C@](C)(O)C[C@@H](C)CN(C)[C@H](C)[C@@H](O)[C@]1(C)O [Azithromycin] | 0.36
39 | C[C@@H](c1nc(-c2ccc(C#N)cc2)cs1)[C@](O)(Cn1cncn1)c1cc(F)ccc1F [Isavuconazole] | 13.5
40 | CN1CCN(CCCN2c3ccccc3Sc3ccc(Cl)cc32)CC1 [Prochlorperazine dimaleate salt] | 0.48

From the supplement of paper PMC8975748
